About 8,500 (2.5%) of roughly 340,000 compounds were called active. Shown is part of a subset that was picked to be rich in actives. Unmarked numbers belong to inactive results.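 How the source made its calls: active means melting temperature shift of at least 10% of the positive control shift, at one fixed dose; inactive means the rest.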
What follows are compounds tested on Glutamate receptor ionotropic, NMDA 3A (GRIN3A) ligand-binding domain (assay: binders of NR3A ligand-binding domain, primary screen, biophysical, differential scanning fluorimetry, uHTS (AID 1259313)). Conditions: NR3A LBD differential scanning fluorimetry, at 25 µM, active compounds read high, 0% = protein alone, 100% = glycine-bound protein.

Compound	Tm shift relative to glycine control
Cc1nc(SCc2ccc(F)cc2)c([N+](=O)[O-])[nH]1	13.7% (active)
O=C(Nc1ccc(Cl)cc1)N1CCc2[nH]c3ccccc3c2C1	250% (active)
Cc1cc(C)cc(NS(=O)(=O)Cc2ccccc2)c1	1.07%
CC(=O)Nc1ccc(CN2CCN(Cc3ccc(F)c(F)c3)C(CCO)C2)cc1 (configuration not stated)	-0.08%
FC(F)(F)c1cccc(N/N=C/c2ccccc2)c1	6.56%
COc1ccc(S(=O)(=O)Nc2ccccc2C(=O)N2CCCC2)cc1C	2.36%
Cc1cc(C)c2c(-n3cccc3)c(NC(=O)OCc3ccccc3)sc2n1	0.08%
COc1ccc(C(=O)Nc2cccc(NC(=O)c3ccc(OC)cc3OC)n2)c(OC)c1	3.62%
Cc1ccccc1N/C(SCc1ccc(Cl)cc1)=C(/C#N)C(N)=O	-24%
COc1ccc(NC(=S)N2CCC(NC(=O)c3cccc(F)c3)CC2)cc1	1.82%
C=CCn1cnc2scc(-c3ccccc3)c2c1=O	5.11%
CCC1([N+](=O)[O-])COC(c2ccc(C)cc2)OC1 (configuration not stated)	-10.1%
COc1ccc(C(=O)Oc2cc(/C=N/NS(=O)(=O)c3ccc(C)cc3)ccc2OC)cc1	14.3% (active)
C=CCC1(C#N)C(=S)NC(C)=C(C(=O)OCC)C1c1ccccc1 (configuration not stated)	-1.45%
CC1=CC(=C(C#N)c2nc3ccccc3s2)C=C(C)N1c1ccc(F)cc1F	-4.96%
CCOC(=O)C1CCN(CC(=O)Nc2ccc(OC)c(S(=O)(=O)N3CCCCC3)c2)CC1	0.25%
CCOc1cc(/C=C(/C#N)c2ccc(Cl)cc2)cc(Cl)c1OCC(=O)O	-1.37%
Cc1nn(-c2ccccc2)c2c1C(c1ccc(F)cc1)C(C#N)=C(N)O2 (configuration not stated)	-4.31%
COC(=O)c1ccc(Nc2ncnc3sccc23)cc1	13% (active)

Compound	Tm shift relative to glycine control
C[C@@H](C(=O)N1CCNCC1)n1cc(CCC(=O)O)nn1	1.39%
Cc1ccccc1NCC(=O)N/N=C\c1ccc([N+](=O)[O-])s1	11.5% (active)
COc1ccc(CCNC(=O)CSCc2ccc(Br)cc2)cc1OC	0.53%
NS(=O)(=O)c1cc(C(=O)NCCOc2ccccc2)c(Cl)cc1Cl	-0.6%
O=C(COC(=O)c1c(Cl)cccc1Cl)Nc1cccc(S(=O)(=O)NC2=NCCCCC2)c1	1.06%
Cc1[nH]n(C)c(=O)c1N=Nc1ccc(S(C)(=O)=O)cc1	1.71%
CC(C)c1ccc(NC(=S)NC2CC3C=CC2C3)cc1 (configuration not stated)	0.48%
CCOC(=O)c1ccc(NC(=O)CNC(=O)c2ccco2)cc1	-0.36%
CCOc1cc(/C=N/O)cc(Br)c1OC	10.5% (active)
COc1cc(/C=C2\Oc3ccc(C#Cc4ccc(O)cc4)cc3C2=O)cc(OC)c1	16.2% (active)
OCCNc1nc2ccccc2n1-c1ncnc2sc3c(c12)CCC3	19.1% (active)
O=C(NCc1ccccn1)C1CCN(S(=O)(=O)c2ccc(Br)cc2)CC1	-1.11%
COCCNc1nc(N)c([N+](=O)[O-])c(N2CCCCCC2)n1	0.58%
O=C(Nc1ccccc1Cl)Nc1cccc2cccnc12	39.4% (active)
O=c1[nH]c2cccnc2n(CCNc2ncc(C(F)(F)F)cc2Cl)c1=O	-2.11%
CCn1c(O)c(N=NC(=O)c2cccc(S(=O)(=O)N3CCCCC3)c2)c2ccccc21	-34.1%
CN(C)CCCn1c(N)c(C#N)c2nc(C#N)c(C#N)nc21	-3.53%
COc1ccc(N2CCN(C(=S)Nc3ccc(S(N)(=O)=O)cc3)CC2)cc1	1.93%
NNC(=O)CNC(c1ccccc1)c1cc(Cl)ccc1NC(=O)c1ccccc1 (configuration not stated)	2.13%

Compound	Tm shift relative to glycine control
CCOC(=O)c1ccccc1NC(=O)CSc1nc2ccccc2c(=O)[nH]1	-1.86%
CCOC(=O)N1CCN(Cc2nnc(-c3ccccc3Cl)o2)CC1	0.35%
CCn1c(SC)nc(O)c(C(c2ccc(OC)c(O)c2)c2c(O)nc(SC)n(CC)c2=O)c1=O	-1.71%
CCNS(=O)(=O)c1ccc(NC(=O)Nc2cccc(C(F)(F)F)c2)cc1	38.8% (active)
Cc1ccc(N2CCN(S(=O)(=O)N(C)C)CC2)cc1Cl	1.66%
Oc1ccc2nc(Cc3ccccc3)[nH]c2c1	-5.45%
Cc1cccc(NC(=S)NC23CN4CN(CN(C4)C2)C3)c1	-2.24%
Cc1ccc(CNC(=O)CC2Sc3ccccc3NC2=O)cc1 (configuration not stated)	-1.5%
CC12C(=O)N(n3cnnc3)C(=O)C1C1C=CC2C1 (configuration not stated)	0.47%
Cc1ccc(N2C(=O)CN=C2Nc2nc(C)cc(C)n2)cc1	-1.23%
CC(C)=CCCC1(C)C=Cc2c(ccc3c2[nH]c2cc(O)c(C)cc23)O1 (configuration not stated)	22.5% (active)
CSc1cccc(NC(=S)N(C(C)C)C(C)c2ccccn2)c1 (configuration not stated)	13.8% (active)
Cc1cc(NC(=O)c2ccco2)c(=O)n(Cc2c(F)cccc2Cl)c1	-1.84%
CC(=O)Nc1ccc(NC(=O)c2ccc3c(c2)C(=O)N(c2ccccc2C)C3=O)cc1	-0.29%
CN(C)c1ccc(C2Nc3ccccc3C(=O)N2NS(=O)(=O)c2ccccc2)cc1 (configuration not stated)	0.59%
CC(C)NC(=O)c1ccccc1S(=O)c1ccccc1C#N (configuration not stated)	-0.24%
C/C(N)=C(/C#N)C(=O)COC(=O)CNS(=O)(=O)c1ccc(C)cc1	-0.65%
O=[N+]([O-])c1ccc(COc2ccccc2CN2CCOCC2)cc1	-1.9%
Cc1cc(=O)oc2cc(OCCC[n+]3ccccc3)ccc12	-1.47%
